The sequences below were run against RPS6KA5 (assay: pooled miR-30 sensor sort-seq; sequence = guide strand). Conditions: shRNA.
With TTTGTTTGGATCTACTGTGAGA the sensor-assay potency score (higher = more potent) was -1.04.
TACACGTCAAACTTCGGTCATG showed a sensor-assay potency score (higher = more potent) of -0.748.
For TTCATCTCGAATGACTGGCTTA, the sensor-assay potency score (higher = more potent) was 0.378.
Sequence TTCTCCTAGATATCTCAGCTTG has a sensor-assay potency score (higher = more potent) of -0.946.
With TACAGCTGAAACAAGCTTCCTC the sensor-assay potency score (higher = more potent) was 0.279.
TTTTTATGCACACACTTTCGAC showed a sensor-assay potency score (higher = more potent) of -1.13.
Sequence TCACTTTTTAATATTCTCCTAG has a sensor-assay potency score (higher = more potent) of -0.3.
For TTTCTGTGAACTCTTCTGCAAA, the sensor-assay potency score (higher = more potent) was -1.11.
TAATTCATCTCGAATGACTGGC showed a sensor-assay potency score (higher = more potent) of 0.637.
Work on TTGCTGATTATTTTGACTGCAA yielded a sensor-assay potency score (higher = more potent) of 0.0107.
TTCTTCATGATTTCCACCGCGC gave a sensor-assay potency score (higher = more potent) of 0.302.

Each sequence was assayed against RRP12 in the same assay as above. Conditions: shRNA.
In the case of TAACTTCACAGCATCGACTGTC, the sensor-assay potency score (higher = more potent) was 0.541.
TTGCTCTCTAGGTAGGGCCGGA showed a sensor-assay potency score (higher = more potent) of -0.614.
With TTGTAAATCATTCTCACTGGGA the sensor-assay potency score (higher = more potent) was 0.0361.
With TCAACTTAGCTGAGACACCAGA the sensor-assay potency score (higher = more potent) was -0.378.
TTGTTGTCATCAGAGCAGCGAA was tested, and the sensor-assay potency score (higher = more potent) was -1.32.
With TGCAGCTTCATCTTCTTCCTGC the sensor-assay potency score (higher = more potent) was 0.0542.
TTGAGCTCTGCTGACAGGGTGC showed a sensor-assay potency score (higher = more potent) of -0.0342.
TATGTAACTTCACAGCATCGAC was tested, and the sensor-assay potency score (higher = more potent) was -0.864.
TAGATCTTAGATTCCACTGTGC showed a sensor-assay potency score (higher = more potent) of 0.564.
TTTCTGGTGCTTGAGCTTCTGG showed a sensor-assay potency score (higher = more potent) of -0.862.
With TTCAACTTAGCTGAGACACCAG the sensor-assay potency score (higher = more potent) was -0.063.
For TCGACTGTCAGGTCACTCCTTC, the sensor-assay potency score (higher = more potent) was -0.238.

These sequences were tested against RSF1 in the same assay as above. Conditions: shRNA.
Sequence TTCTTTTGGTACTTCTCCGTTG has a sensor-assay potency score (higher = more potent) of -0.632.
TTCTTTTCTTTCTTCATCCAAA showed a sensor-assay potency score (higher = more potent) of -0.992.
Work on TTGAGATCCATCACTGATCTTG yielded a sensor-assay potency score (higher = more potent) of 0.36.
Sequence TAGAATTTGTATCTTTCTCTGA has a sensor-assay potency score (higher = more potent) of 0.105.
TGTTCTTCTATGTACATTCTGA gave a sensor-assay potency score (higher = more potent) of 0.345.
For TTGATCTTCAGAAAAGTCTGGC, the sensor-assay potency score (higher = more potent) was 0.121.
TTACTTTAGAATTTGTATCTTT gave a sensor-assay potency score (higher = more potent) of 0.216.
Work on TAAGGCAACATCCAAATCCTGC yielded a sensor-assay potency score (higher = more potent) of -1.12.
TTGATCATCTTGTTCTTCTATG showed a sensor-assay potency score (higher = more potent) of -0.223.
TATTTCTTTACCACGTCGCAAA was tested, and the sensor-assay potency score (higher = more potent) was -1.15.
TTACCAAGGACCATGAACCTGG gave a sensor-assay potency score (higher = more potent) of 0.217.
TTTGAGATTGTCATCAAACTGA showed a sensor-assay potency score (higher = more potent) of 0.222.

What follows are sequences tested against RSPH9 in the same assay as above. Conditions: shRNA.
TTATTCTTTAGCTCAACAGGCT gave a sensor-assay potency score (higher = more potent) of -0.377.
In the case of TTTGGGAATGTCATGCTCCAAG, the sensor-assay potency score (higher = more potent) was -0.888.
For TTAACCAGCATAAGAGACGTGA, the sensor-assay potency score (higher = more potent) was 0.0215.
Work on TATTTCTTCTTCAAAGACTTTT yielded a sensor-assay potency score (higher = more potent) of -0.914.
TAGCCATAGTTCTTGGTGCGGG was tested, and the sensor-assay potency score (higher = more potent) was -0.956.
Note: reference of the scale not given here.
